A short description of assay [1]: qHTS of pediatric cancer cell lines to identify multiple opportunities for drug repurposing: Primary screen for SK-N-MC cells (AID 1347093). Also: potency is read from the fitted curve at half-maximal effect. The gist of the method:
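Metabolically active cells were quantified by ATP-dependent luminescence (CellTiter-Glo, 15 min at room temperature) following 48 h treatment. Cells had been plated at 500-1,000 per well and settled for 5 h beforehand.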
(qHTS replaces the single test concentration by a dilution series.)

A short description of assay [2]: qHTS of pediatric cancer cell lines to identify multiple opportunities for drug repurposing: Primary screen for U-2 OS cells (AID 1347096). Also: nearly all actives have a fitted effect of over 50% in size. In short, it runs like this:
(§1)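 Viability after 48 h compound treatment at 37C, 500-1,000 cells/well, read as ATP luminescence with CellTiter-Glo. Primary screens used 11-point (MIPE, 0.78 nM-46 µM) or 8-point (NPC, 0.59 nM-46 µM) final concentrations; follow-up screens used 11-point dilutions.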

A short description of assay [3]: qHTS of pediatric cancer cell lines to identify multiple opportunities for drug repurposing: Primary screen for Saos-2 cells (AID 1347097). Also: nearly all actives have a fitted effect of over 40% in size. In short, it runs like this: (§2)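 Quantitative HTS format: each compound titrated (MIPE 11 points from 0.78 nM, NPC 8 points from 0.59 nM) onto cells plated 5 hours earlier. After 48 h at 37 degrees C, CellTiter-Glo luminescence was recorded.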

Assay [4] in a line: qHTS of pediatric cancer cell lines to identify multiple opportunities for drug repurposing: Primary screen for SK-N-SH cells (AID 1347098).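 Also: DMSO served as neutral control and bortezomib at 2.3 µM as positive control; nearly all actives have a fitted effect of over 65% in size.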 In short, it runs like this: (§3)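 Cells (500-1,000/well) rested 5 h, then received compounds for 48 h; metabolically active cells were measured by CellTiter-Glo luminescence. Final concentrations spanned up to 46 µM (MIPE, 11-point) or 0.59 nM-46 µM (NPC, 8-point) in primary screens, 11-point in follow-ups.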

Assay [5] in a line: qHTS of pediatric cancer cell lines to identify multiple opportunities for drug repurposing: Primary screen for LAN-5 cells (AID 1347100). Also: potency is read from the fitted curve at half-maximal effect. The gist of the method:
as §1

The nature of assay [6]: qHTS of pediatric cancer cell lines to identify multiple opportunities for drug repurposing: Primary screen for BT-12 cells (AID 1347101). Also: nearly all actives have a fitted effect of over 25% in size. Also: potency is read from the fitted curve at half-maximal effect. In short, it runs like this: as §3
Assay [7] can be described thus: qHTS of pediatric cancer cell lines to identify multiple opportunities for drug repurposing: Primary screen for Rh18 cells (AID 1347102). Also: nearly all actives have a fitted effect of over 65% in size. The gist of the method: as §1
Assay [8] is described as follows: qHTS of pediatric cancer cell lines to identify multiple opportunities for drug repurposing: Primary screen for OHS-50 cells (AID 1347103). Also: nearly all actives have a fitted effect of over 40% in size. Also: potency is read from the fitted curve at half-maximal effect. The gist of the method: as §3
The nature of assay [9]: qHTS of pediatric cancer cell lines to identify multiple opportunities for drug repurposing: Primary screen for RD cells (AID 1347104). Also: nearly all actives have a fitted effect of over 55% in size. The gist of the method: as §2
Assay [10] in a line: qHTS of pediatric cancer cell lines to identify multiple opportunities for drug repurposing: Primary screen for MG 63 (6-TG R) cells (AID 1347105). Also: nearly all actives have a fitted effect of over 50% in size. In short, it runs like this:
as §2

A short description of assay [11]: qHTS of pediatric cancer cell lines to identify multiple opportunities for drug repurposing: Primary screen for control Hh wild type fibroblast cells (AID 1347106).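 Also: series mostly up to about 46 µM; a drop in luminescence marks cytotoxicity and a rise apparent proliferation; nearly all actives have a fitted effect of over 55% in size.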 The gist of the method:
as §1

A short description of assay [12]: qHTS of pediatric cancer cell lines to identify multiple opportunities for drug repurposing: Primary screen for Rh30 cells (AID 1347107). Also: series mostly up to about 46 µM; nearly all actives have a fitted effect of over 75% in size. In short, it runs like this:
as §1

Assay [13] is described as follows: qHTS of pediatric cancer cell lines to identify multiple opportunities for drug repurposing: Primary screen for Rh41 cells (AID 1347108).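 Also: series mostly up to about 46 µM; luminescence drop marks cytotoxic hits; nearly all actives have a fitted effect of over 70% in size.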 The gist of the method: as §2
The nature of assay [14]: qHTS of pediatric cancer cell lines to identify multiple opportunities for drug repurposing: Confirmatory screen for NB1643 cells (AID 1347109). Also: nearly all actives have a fitted effect of over 45% in size. In short, it runs like this: as §1
The nature of assay [15]: qHTS of pediatric cancer cell lines to identify multiple opportunities for drug repurposing: Confirmatory screen for SK-N-MC cells (AID 1347111).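 Also: cells exposed to compound for 48 h before the readout; nearly all actives have a fitted effect of over 70% in size.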 Also: potency is read from the fitted curve at half-maximal effect. The gist of the method:
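SK-N-MC cells at 500-1,000 cells/well in growth media were pre-incubated 5 h, then exposed to compounds at 11-point dilutions for 48 h at 37 degrees C, 5% CO2. Viability was read as CellTiter-Glo luminescence.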

The nature of assay [16]: qHTS of pediatric cancer cell lines to identify multiple opportunities for drug repurposing: Primary screen for SJ-GBM2 cells (AID 1347091). Also: potency is read from the fitted curve at half-maximal effect. The gist of the method:
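Viability measured as metabolically active cells via CellTiter-Glo luminescence following 48 hours of compound exposure, 11-point dilutions in confirmatory testing. 500-1,000 cells/well plated 5 hours before dosing; controls were DMSO and 2.3 µM bortezomib.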

Assay [17] can be described thus: qHTS of pediatric cancer cell lines to identify multiple opportunities for drug repurposing: Primary screen for NB-EBc1 cells (AID 1347095). In short, it runs like this:
as §2

A short description of assay [18]: qHTS of pediatric cancer cell lines to identify multiple opportunities for drug repurposing: Primary screen for NB1643 cells (AID 1347099). Also: nearly all actives have a fitted effect of over 50% in size. Also: potency is read from the fitted curve at half-maximal effect. In short, it runs like this:
as §2

Assay [19] is described as follows: qHTS of pediatric cancer cell lines to identify multiple opportunities for drug repurposing: Primary screen for A673 cells (AID 1347092). Also: nearly all actives have a fitted effect of over 45% in size. In short, it runs like this:
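Cells are plated, rested 5 h, dosed by pintool, incubated 48 h, then lysed with CellTiter-Glo and read by luminescence. DMSO is the neutral control; bortezomib at 2.3 uM final is the positive control.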

Seven compounds from PubChem BioAssay (NCATS) can be followed below.

Values joined by “and” are separate entries in the source; they are usually repeats but may differ in a detail not shown here. Equal values may be shown once. Results filed as inconclusive are left out. Active and inactive are the calls of the source. Calls follow the shape of the dose curve; as a rule, active = well fitted curve in the direction sought with a large enough effect; inconclusive = small, poorly fitted or top-dose-only effect, or another doubt; inactive = no such curve, though single readings can be large; an effect the other way counts as inactive or inconclusive.

In the case of `O=C(CCc1ccc(O)cc1)c1c(O)cc(O)cc1O`, the Potency in assay [1] was 118 nM (active); in assay [5] it was 6.62 µM (active); in assay [6], 1.22 µM (active); in assay [8] it was 432 nM (active). In addition, the Potency result in assay [2], in [3], in assay [4], in assay [7], in assay [9] and in assay [10] was “inactive” throughout. For the same compound, the Potency result in assay [11], in assay [12], in assay [13], in assay [14] and in assay [15] was “inactive” each time.

Take `COc1cc2nc(N3CCN(C(=O)C4CCCO4)CC3)nc(N)c2cc1OC` (stereo unspecified): the Potency result in [16], in assay [1], in assay [17], in assay [2], in [3] and in assay [4] was “inactive” each time. In addition, the Potency entry in [18], in assay [5], in [6], in [7], in [8] and in [9] was “inactive” in each case. The Potency entry in [10], in [11], in assay [12] and in assay [13] was “inactive” throughout.

Turning to `Cc1ccc(C(=O)c2cc(O)c(O)c([N+](=O)[O-])c2)cc1`, the Potency in assay [1] was 23.7 µM (active) and 18.7 µM (active). Moreover, the Potency result in assay [2], in assay [4], in [18], in assay [6], in assay [7] and in assay [9] was “inactive” in each case. The Potency result in [10], in assay [11], in assay [12] and in assay [13] was “inactive” throughout.

Consider `O=c1cc(N2CCOCC2)oc2c(-c3ccccc3)cccc12`, for which the Potency in assay [16] was 16.6 µM (active); in [1], 9350 nM (active); in [18] it was 20.9 µM (active); in assay [8] it was 2730 nM (active). Moreover, the Potency result in assay [2], in assay [5] and in assay [11] was “inactive” in each case.

Consider `CN(C)c1ccc(O)c2c1C[C@H]1C[C@H]3[C@H](N(C)C)C(=O)C(C(N)=O)=C(O)[C@@]3(O)C(=O)C1=C2O`, for which the Potency result in [16], in assay [17], in assay [2], in [3], in [4] and in assay [18] was “inactive” each time. Also, the Potency result in assay [7], in assay [8], in [9], in assay [10], in assay [11] and in assay [12] was “inactive” throughout. The Potency entry in assay [13] and in [14] was “inactive” in each case.

For the compound `COc1cc(C(C)=O)ccc1OCCCN1CCC(c2noc3cc(F)ccc23)CC1`, the Potency result in assay [19], in assay [1], in assay [17], in assay [2], in [3] and in assay [4] was “inactive” in each case. Moreover, the Potency entry in [18], in assay [5], in [7], in assay [10], in assay [11] and in [12] was “inactive” each time. The Potency result in assay [13] and in [14] was “inactive” throughout. The Potency in [8] was 21.7 µM (active) and 19.5 µM (active).

As to `O=C(NCC1CCCCN1)c1cc(OCC(F)(F)F)ccc1OCC(F)(F)F` (stereo unspecified), the Potency result in [2], in assay [7], in assay [9], in assay [10], in assay [11] and in [12] was “inactive” throughout. Moreover, in assay [13], the Potency entry was “inactive”. Also, in [15], the Potency was 7.37 µM (active).
